Test results: PubChem BioAssay
Where “and” joins values, the source holds several entries; their conditions need not be identical. Equal entries are not always repeated. For part of these data: Potency and affinity values are given separately. Calls of active or inactive are those of the source. Unless noted, the rule behind the calls is not given here.

How the values were obtained:
[1] = antimalarial activity against Dd2 strain (AID 2302;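 active = growth inhibition above 50% at the single 2 µM test dose, taken to imply half-maximal potency below 2 µM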;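 note: 0% = DMSO untreated growth and 100% = chloroquine plus artemisinin killed control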); conditions: P. falciparum Dd2 in RBCs, LDH growth readout, 72 h; at 2 µM; hits give high values
[2] = human hepatoma cell viability loss – ATP luminescence, cytotoxicity control for P. falciparum antimalarial project, primary screen (AID 2303;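 active = inhibition above 50%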;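 note: 0% = DMSO wells and 100% = digitonin-killed cells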); conditions: HepG2 viability, 24-48 h, at 10 µM, hits give high values
[3] = target: L-lactate dehydrogenase (Plasmodium falciparum (isolate CDC / Honduras)) (UniProt Q27743); assay: PfLDH activity inhibition – cell lysate, 3D7 strain, counter-screen for P. falciparum growth inhibition project (AID 2304);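 note: 0% = vehicle and 100% = reference inhibitor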; conditions: P. falciparum 3D7 crude extract, LDH APAD/NBT absorbance; at 2 µM; hits give high values
[4] = inhibition of 3D7 malaria parasite growth – strain 3D7 (AID 2306);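 note: 0% = DMSO wells and 100% = chloroquine plus artemisinin control wells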; conditions: P. falciparum 3D7 erythrocytic growth, LDH absorbance, 72 h; at 2 µM; hits give high values
[5] = target: Calcium-dependent protein kinase 1 (Plasmodium falciparum (isolate 3D7)) (UniProt P62344); assay: PfCDPK1 kinase inhibitors, biochemical, TCAMS library (AID 1159585; cut-off not given, nearly all actives have IC50 up to about 0.98 µM;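 note: inhibitors leave more ATP so luminescence rises with inhibition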); conditions: recombinant PfCDPK1, Kinase-Glo ATP depletion luminescence
[6] = target: Plasmodium falciparum protein kinase 6 (PK6, PF3D7_1337100) (UniProt Q8IDW1); assay: PfPK6 kinase inhibitors, biochemical, TCAMS library (AID 1159586); conditions: recombinant PfPK6, Kinase-Glo ATP depletion luminescence
[7] = target: Protein kinase 7 (PK7), Plasmodium falciparum 3D7 (PF3D7_0213400) (UniProt Q7YTF7); assay: inhibition of Plasmodium PK7 catalytic activity – biochemical, TCAMS antimalarial set, Kinase-Glo luminescence (AID 1159587); conditions: recombinant PfPK7, Kinase-Glo ATP depletion luminescence
[8] = target: Calcium-dependent protein kinase 4 (Plasmodium falciparum (isolate 3D7)) (UniProt Q8IBS5); assay: PfCDPK4 kinase inhibitors, biochemical, TCAMS library (AID 1159588; cut-off not given, nearly all actives have IC50 up to about 0.91 µM); conditions: recombinant PfCDPK4, Kinase-Glo ATP depletion luminescence
Sequence of Calcium-dependent protein kinase 4 (Plasmodium falciparum (isolate 3D7)) (Q8IBS5 whole entry, looked up): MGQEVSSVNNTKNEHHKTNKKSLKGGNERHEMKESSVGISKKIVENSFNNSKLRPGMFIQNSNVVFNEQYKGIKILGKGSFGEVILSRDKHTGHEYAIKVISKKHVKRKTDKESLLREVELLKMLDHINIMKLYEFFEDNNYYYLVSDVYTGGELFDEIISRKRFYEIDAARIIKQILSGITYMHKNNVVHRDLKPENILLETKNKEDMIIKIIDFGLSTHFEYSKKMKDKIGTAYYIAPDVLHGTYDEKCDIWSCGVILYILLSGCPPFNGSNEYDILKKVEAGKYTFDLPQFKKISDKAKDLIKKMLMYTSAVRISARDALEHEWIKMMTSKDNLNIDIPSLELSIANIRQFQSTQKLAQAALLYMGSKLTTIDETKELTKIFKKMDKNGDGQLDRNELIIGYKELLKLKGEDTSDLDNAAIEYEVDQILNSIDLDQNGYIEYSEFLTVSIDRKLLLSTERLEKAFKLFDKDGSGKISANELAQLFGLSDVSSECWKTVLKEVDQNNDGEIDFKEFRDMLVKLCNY

Sequence of Protein kinase 7 (PK7), Plasmodium falciparum 3D7 (PF3D7_0213400) (Q7YTF7 1-343): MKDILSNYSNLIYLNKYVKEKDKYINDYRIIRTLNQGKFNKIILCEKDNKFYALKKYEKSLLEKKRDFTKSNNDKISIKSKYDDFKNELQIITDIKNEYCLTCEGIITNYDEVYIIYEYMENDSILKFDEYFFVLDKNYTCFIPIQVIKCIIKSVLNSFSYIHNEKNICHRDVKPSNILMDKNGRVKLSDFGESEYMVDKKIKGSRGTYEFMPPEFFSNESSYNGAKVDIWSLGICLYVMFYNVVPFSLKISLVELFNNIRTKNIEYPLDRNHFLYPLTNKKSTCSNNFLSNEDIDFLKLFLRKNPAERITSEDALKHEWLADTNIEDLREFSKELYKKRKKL
Sequence of Calcium-dependent protein kinase 1 (Plasmodium falciparum (isolate 3D7)) (P62344 whole entry, looked up): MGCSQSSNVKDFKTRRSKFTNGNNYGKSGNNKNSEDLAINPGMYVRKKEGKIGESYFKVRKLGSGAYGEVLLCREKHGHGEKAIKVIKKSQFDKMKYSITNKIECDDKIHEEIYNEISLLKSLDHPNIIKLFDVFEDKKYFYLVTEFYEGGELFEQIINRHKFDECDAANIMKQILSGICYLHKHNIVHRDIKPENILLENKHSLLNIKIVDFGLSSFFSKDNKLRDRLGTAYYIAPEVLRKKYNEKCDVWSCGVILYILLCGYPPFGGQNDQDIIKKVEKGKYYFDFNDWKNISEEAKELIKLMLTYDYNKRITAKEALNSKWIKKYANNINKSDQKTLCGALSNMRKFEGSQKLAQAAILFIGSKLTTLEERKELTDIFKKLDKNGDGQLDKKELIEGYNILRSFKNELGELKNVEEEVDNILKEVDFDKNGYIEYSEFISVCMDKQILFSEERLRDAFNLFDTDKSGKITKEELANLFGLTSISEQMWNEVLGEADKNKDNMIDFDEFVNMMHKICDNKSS
Sequence of Plasmodium falciparum protein kinase 6 (PK6, PF3D7_1337100) (Q8IDW1 1-305): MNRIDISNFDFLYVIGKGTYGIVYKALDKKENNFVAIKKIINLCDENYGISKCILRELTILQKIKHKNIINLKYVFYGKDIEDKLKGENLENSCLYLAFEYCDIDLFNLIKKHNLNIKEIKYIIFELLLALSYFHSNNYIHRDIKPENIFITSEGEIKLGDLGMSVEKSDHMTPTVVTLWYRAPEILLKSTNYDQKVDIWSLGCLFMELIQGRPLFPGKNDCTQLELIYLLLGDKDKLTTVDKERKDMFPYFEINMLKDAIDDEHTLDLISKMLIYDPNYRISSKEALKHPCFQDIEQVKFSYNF
Sequence of L-lactate dehydrogenase (Plasmodium falciparum (isolate CDC / Honduras)) (Q27743 whole entry, looked up): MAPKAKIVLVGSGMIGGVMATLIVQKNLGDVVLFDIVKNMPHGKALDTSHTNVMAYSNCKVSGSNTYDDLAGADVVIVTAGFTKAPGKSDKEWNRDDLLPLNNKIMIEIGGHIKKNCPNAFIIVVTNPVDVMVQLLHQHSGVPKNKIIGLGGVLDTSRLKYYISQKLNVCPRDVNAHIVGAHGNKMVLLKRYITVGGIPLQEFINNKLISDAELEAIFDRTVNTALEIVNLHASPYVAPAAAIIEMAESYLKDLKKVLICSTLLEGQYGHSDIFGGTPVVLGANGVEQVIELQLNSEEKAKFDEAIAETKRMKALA

COc1cccc(O)c1CNCC(O)c1cccc(C(F)(F)F)c1 (centres undefined)
active: growth inhibition [1] 96% | growth inhibition [4] 98%
inactive: inhibition [2] 31% | inhibition [3] 4% | outcome [5] | outcome [6] | outcome [7] | outcome [8]

COc1ccc2[nH]cc(C3C[C@H]4CC[C@@H](C3)N4CCC3CCN(C(=O)/C=C/c4ccc(Cl)c(Cl)c4)CC3)c2c1 (some centres undefined)
inactive: inhibition [2] 38% | inhibition [3] 5% | outcome [5] | outcome [6] | outcome [7] | outcome [8]
active: growth inhibition [1] 80% | growth inhibition [4] 101%

COC(=O)/C=C/c1ccc(C[C@@H](C)NC[C@H](O)c2cccc(C(F)(F)F)c2)cc1
active: growth inhibition [1] 93% | growth inhibition [4] 97%
inactive: inhibition [2] 41% | inhibition [3] -6% | outcome [5] | outcome [6] | outcome [7] | outcome [8]

Cc1cc(NC(=O)[C@H](CC(C)C)Nc2ccc(C#N)c3ccccc23)ccc1F
active: growth inhibition [1] 88% | growth inhibition [4] 95%
inactive: inhibition [2] 35% | inhibition [3] 3% | outcome [5] | outcome [6] | outcome [7] | outcome [8]

O=C(/C=C/c1ccc(Cl)c(Cl)c1)NCCCCCN1[C@@H]2CC[C@H]1CC(c1c[nH]c3ccc(O)cc13)C2 (some centres undefined)
active: growth inhibition [4] 100% and 91%
inactive: growth inhibition [1] -1% and 20% | inhibition [2] 26% and 9% | inhibition [3] 2% and -6% | outcome [5] | outcome [6] | outcome [7] | outcome [8]

COC(=O)c1ccc(CC(C)NCC(O)c2ccc3ccc4ccccc4c3c2)cc1 (centres undefined)
active: growth inhibition [1] 97% | growth inhibition [4] 100%
inactive: inhibition [2] 21% | inhibition [3] -2% | outcome [5] | outcome [6] | outcome [7] | outcome [8]

O=C(NC1CCC(CN2CCC(c3c[nH]c4ccccc34)CC2)CC1)c1cc(-c2ccc(F)cc2F)ccc1O (centres undefined)
active: growth inhibition [1] 101% | growth inhibition [4] 101%
inactive: inhibition [2] 30% | inhibition [3] 0% | outcome [5] | outcome [6] | outcome [7] | outcome [8]

COc1cc(C(=O)NC2CCC(CN3CCC(c4c[nH]c5ccccc45)CC3)CC2)cc(Cl)n1 (centres undefined)
inactive: growth inhibition [1] 45% | inhibition [2] 33% | inhibition [3] -1% | outcome [5] | outcome [6] | outcome [7] | outcome [8]
active: growth inhibition [4] 99%

Oc1ccccc1CNCC(O)c1cccc(C(F)(F)F)c1 (centres undefined)
active: growth inhibition [1] 97% | growth inhibition [4] 100%
inactive: inhibition [2] 1% | inhibition [3] 0% | outcome [5] | outcome [6] | outcome [7] | outcome [8]

COc1ccc2[nH]cc(C3CCN(Cc4ccc(NC(=O)c5ccc(-c6ccccc6)cc5)cc4)CC3)c2c1
active: growth inhibition [1] 72% | growth inhibition [4] 101%
inactive: inhibition [2] 24% | inhibition [3] -6% | outcome [5] | outcome [6] | outcome [7] | outcome [8]

NC(=NCCCCCCN=C(N)/N=C(\N)c1ccc(Cl)cc1)/N=C(\N)c1ccc(Cl)cc1
inactive: inhibition [2] 10% | inhibition [3] -9% | outcome [5] | outcome [6] | outcome [7] | outcome [8]
active: growth inhibition [1] 99% | growth inhibition [4] 98%

CC(C)CNCc1ccc(-c2cccc(CN(C(=O)CCC3CCCC3)C3CCN(Cc4ccccc4)CC3)c2)cc1
active: growth inhibition [1] 92% | inhibition [2] 62% | growth inhibition [4] 101%
inactive: inhibition [3] -7% | outcome [5] | outcome [6] | outcome [7] | outcome [8]

Cc1[nH]c2ccc(O)cc2c1C1CCN(CC2CCC(NC(=O)/C=C/c3ccc(Cl)c(Cl)c3)CC2)CC1 (centres undefined)
active: growth inhibition [1] 95% | growth inhibition [4] 102%
inactive: inhibition [2] 19% | inhibition [3] 3% | outcome [5] | outcome [6] | outcome [7] | outcome [8]

CCOC(C(=O)OCC1CCCN(C)C1)(c1ccccc1)c1ccccc1 (centres undefined)
inactive: growth inhibition [1] 3% | inhibition [2] 13% | inhibition [3] 0% | outcome [5] | outcome [6] | outcome [7] | outcome [8]
active: growth inhibition [4] 98%

Cc1cccc2[nH]cc(C3CCN(CC4CCC(NC(=O)/C=C/c5ccc(Cl)c(Cl)c5)CC4)CC3)c12 (centres undefined)
active: growth inhibition [1] 97% | inhibition [2] 88% | growth inhibition [4] 101%
inactive: inhibition [3] -4% | outcome [5] | outcome [6] | outcome [7] | outcome [8]

COc1ccccc1CC(C)NCC(O)c1cccc(Cl)c1 (centres undefined)
active: growth inhibition [1] 98% | growth inhibition [4] 97%
inactive: inhibition [2] 13% | inhibition [3] -6% | outcome [5] | outcome [6] | outcome [7] | outcome [8]

O=C(/C=C/c1ccc(Cl)c(Cl)c1)NCCC1CCC(N2CCC(c3c[nH]c4ccccc34)CC2)CC1 (centres undefined)
inactive: inhibition [3] -1% | outcome [5] | outcome [6] | outcome [7] | outcome [8]
active: growth inhibition [1] 99% | inhibition [2] 91% | growth inhibition [4] 102%

CC(C)/C(=C(/F)CN1C(=O)C(NC(=O)c2cc3ccccc3[nH]2)C(=O)N(c2ccccc2)c2ccccc21)c1ccccc1 (centres undefined)
inactive: inhibition [2] 7% | inhibition [3] -2% | outcome [5] | outcome [6] | outcome [7] | outcome [8]
active: growth inhibition [1] 82% | growth inhibition [4] 98%
